Experimental data published in PubChem BioAssay (NCI).
The panel holds about 83,000 compounds, 20% with a hit somewhere; the sample as a whole holds those more often.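 Single-concentration screen, 48 h exposure, 96-well plates. Endpoint: percent growth. Below 10 = active.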 Values without a mark were called inactive. Activity calls are given as the source filed them.

The molecules below were run on HL-60(TB) leukemia (assay: NCI-60 one-dose screen, 48 h (100 = growth as untreated, 0 = no growth, -100 = all killed)). Settings: 10 µM unless noted.

SMILES | growth
N#CC1=C2NCCCNc3oc(nc3C#N)Cc3ccccc3CC(=N1)O2 | 62.9%
Cc1ccc(NC2=C(Cl)C(=O)c3nc(C)ccc3C2=O)c(C)c1 | -14.8% (active)
CCNC(=O)N1CCc2cc(OC)c(OCCc3ccc(OC)cc3)cc2C1c1ccc(OC)cc1C (stereo not drawn) | 23.9%
Nc1cc(-c2c[nH]c3ccccc23)nc2cc(-c3c[nH]c4ccccc34)nn12 | 40.1%
CC(c1ccccc1)N1C(=O)/C(=C/c2csc(C#N)n2)SC1=S (stereo not drawn) | 4.32% (active)
CC1(C)CC[C@]2(CN)CC[C@]3(C)C(=CC[C@@H]4[C@@]5(C)CCCNC(C)(C)[C@@H]5CC[C@]43C)[C@H]2C1 | 87%
NS(=O)(=O)c1ccc(Nc2nc(SCC(=O)c3ccc(Cl)cc3)nc3c2CCCC3)cc1 | 59.3%
CC[C@]12CC(C(=O)OC)=C3Nc4ccccc4[C@@]34CCN(C14)[C@@H]1c3cc4c(cc3O[C@@H]1[C@H]2O)NC1=C(C(=O)OC)C[C@@]2(CC)C3N(CC[C@@]143)C[C@H]1O[C@H]12 (stereo partly drawn) | -1.14% (active)
O=c1[nH]c(Sc2sc3ccc(Cl)cc3c2CBr)nc(=S)[nH]1 | 21.7%
Cn1ccnc1C(=O)/C=C/c1ccc(CNC(=O)c2ccc(F)cc2)cc1 | -4.42% (active)
N#Cc1cccc(-c2cc(-c3ccc4c(c3)OCCO4)[nH]n2)c1 | 6.12% (active)
O=C(CCCCCCN1CC(=O)N2[C@@H](c3cccc(Br)c3)c3[nH]c4ccccc4c3C[C@H]2C1=O)NO | 6.52% (active)
CC1=NC2=NN3C(=NN2C(c2ccccc2)=C1)N=NC(c1ccc(Br)cc1)=C3c1ccc(Br)cc1 | 115%
